# High-throughput results from PubChem.
# MITF act: MITF TRPM1 promoter activation in melanoma cells. SK-MEL-5 TRPM1-promoter luciferase, 24 h; % of positive control, neutral wells = 0. AID 588334. activation, % at 12.5 µM. 0.75% of 300,000 active;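 active means mean activation of at least 80% with every replicate also reaching 80%; inconclusive means mean reaches 80% but some replicate falls short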;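 further: 0% = neutral control wells and 100% = parthenolide positive control wells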
# Wnt bcat act: activates Wnt/beta-catenin signaling in a reporter cell assay; activation, % at 9.35 µM; activator, plate reader; 1.2% of 300,000 active; AID 743398; in the data active means activation above about 30%, passing the limit was not always enough; inconclusive means no clear call, values can overlap the other calls;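 further: 0% = neutral control wells and 100% = positive control wells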
# NSD2 HMT inh: blocks human histone methyltransferase NSD2; 0.54% of 310,000 active; NSD2 peptide methylation, AlphaScreen, 120 min; O96028; inhibition, % at 12.5 µM; in the data active means inhibition above about 50%
# PfHsp90 yeast 2: reduces growth (ATP signal) of yeast expressing P. falciparum Hsp90; AID 504621; 0.32% of 310,000 active; S. cerevisiae expressing PfHsp90, BacTiter-Glo ATP, 48 h; yeast lacking PDR1 and PDR3 efflux regulators; inhibition, % at 9.4 µM;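 active means every replicate shows inhibition above about 80%, whatever the replicate mean, limit read from the data; inconclusive means mean inhibition reaches the set limit but some replicate falls short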;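 further: 0% = DMSO neutral controls and 100% = 20 µM radicicol positive controls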
# MITF TRPM1 inh: MITF TRPM1 promoter inhibition in SK-MEL-5 cells | inhibition, % at 12.5 µM | SK-MEL-5 TRPM1 promoter luciferase, 24 h | AID 488899 | 0.83% of 330,000 active;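 active means mean inhibition across replicates of 60% or more, whatever share of single replicates reaches that level; inconclusive means some that reach 60%, reason not given; inactive means mean inhibition across replicates below 60%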
# N-glyco inh: blocks N-linked glycosylation in D54 reporter cells | 0.23% of 360,000 active | reporter increase, % at 12.5 µM | D54 ERlucT glycosylation luciferase reporter, 24 h; percent of 100 nM tunicamycin response;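 active means mean luciferase reporter signal, scaled so untreated is 0 and the glycosylation-blocking control 100, at or above a set limit in every replicate; inconclusive means mean reaches the limit but not every replicate does; inactive means mean below the limit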;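 further: luciferase carries N-glycosylation sites so blocking glycosylation raises the light; 0% = median of neutral control wells and 100% = median of 100 nM tunicamycin wells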
# Starred values were filed as active, the others as inactive; ? = inconclusive; . = no result given. Shown are actives, neighbours in structure and some others; about 2.9% of the full set was active somewhere.
SMILES,MITF act,Wnt bcat act,NSD2 HMT inh,PfHsp90 yeast 2,MITF TRPM1 inh,N-glyco inh
Cc1onc(-c2ccc3c(c2)OCO3)c1-c1ccc2[nH]ccc2c1,-23.0,-3.8,.,-18.8,25.3,5.9
Cc1cc(-n2c(C)cc(C(=S)N3CCOCC3)c2C)ccc1Br,3.3,-2.8,4.6,-4.0,-7.8,0.5
COC(=O)c1ccc2nc(-c3ccc4c(c3)OCO4)cn2c1,-14.3,-0.8,-5.1,39.7,17.2,-20.4
NC(=O)c1ccccc1NC(=O)/C=C/c1ccc(Cl)cc1,57.7,18.9,4.2,0.0,-59.7,-6.5
CCc1ccc(S(=O)(=O)Nc2cc3c(cc2C)n(C)c(=O)n3C)cc1,-8.1,-5.5,-0.6,5.2,14.3,46.3*
O=C(NCC1COCCO1)C1CCN(S(=O)(=O)c2cccs2)CC1 (stereo not given),.,.,1.0,.,.,.
Cc1nc2ccc(-c3nc4cc(N)ccc4o3)cc2[nH]1,-5.4,33.3*,-1.2,-3.3,7.0,-11.6
COc1ccc(/C=N/n2cnc3c([nH]c4ccc(C)cc43)c2=O)cc1CN1CCCC1,-80.2,-2.9,0.4,-12.2,82.5*,-8.8
COc1ccc(C(C)(O)c2nc(-c3ccc(OC)nc3)cs2)cc1 (stereo not given),.,2.4,-1.7,.,.,2.7
O=C1NC(c2cccc(C(F)(F)F)c2)c2c(-c3ccccc3)n[nH]c21 (stereo not given),.,-3.1,0.4,.,.,.
COc1ccc(C(NC(=O)N2CC(C)OC(C)C2)C(Cl)(Cl)Cl)cc1F (stereo not given),3.2,.,-3.2,10.3,-8.8,-0.1
C(/C=C/c1ccco1)=N/N1CCN(c2ccccc2)CC1,113.0*,.,3.3,27.5,-112.2,1.8
COc1c2occc2c(OC)c2c(=O)cc(C)oc12,1.3,-2.8,.,-3.7,-4.3,0.9
COc1ccc(-c2nnc(N(C)C(=O)c3cccnc3)s2)cc1,35.8,41.0*,6.8,-9.0,-40.8,-2.8
O=C(Nc1nc(-c2ccc(Cl)cc2)cs1)C1CCCO1 (stereo not given),50.9,64.6*,-3.8,-5.3,-43.3,2.0
CCOC(=O)c1ccc(-c2ccc(/C=N/NC(=O)CN(c3ccccc3Cl)S(C)(=O)=O)o2)cc1,8.6,11.1,-0.5,-7.3,-7.6,-2.5
COc1cc(/C=C2\CCC/C(=C\c3ccc(O)c(OC)c3)C2=O)ccc1O,-11.0,2.2,12.0,-32.5,13.3,?
CNC(=O)CCc1nc(-c2ccc(C(C)(C)C)cc2)no1,11.7,.,-4.1,9.4,-11.0,-5.2
Cn1c(=O)n(C)c2cc(S(=O)(=O)Nc3ccccc3)ccc21,-9.0,-0.3,0.6,1.3,6.0,6.3
COc1ccc(C(=O)Nc2cc(-c3ccc(C)cc3)no2)cc1,23.3,1.8,-1.0,-2.8,-19.1,-3.0
O=C(C#Cc1ccccc1)c1ccco1,-98.5,-13.3,3.7,104.1*,98.9*,-17.7
Cc1ncoc1C(=O)Nc1ncc([N+](=O)[O-])s1,9.9,37.2*,7.3,24.1,-7.3,-10.5
CN(C)c1ccc(/C=N/OC(=O)Nc2ccccc2)cc1,34.2,52.3*,3.5,20.1,-27.4,-12.7
Oc1ccc(-c2csc(Nc3ncccn3)n2)c(O)c1,103.7*,94.1*,-3.4,-0.6,-94.6,-1.7
Cc1cccc([C@@H]2[C@@H]3C(=O)N(Cc4ccccc4)C(=O)[C@@H]3[C@]3(Cc4ccccc4)C(=O)N(c4cccc(Cl)c4)C(=O)N23)c1,-5.4,-2.8,.,42.5,7.2,40.7*
SMILES,MITF act,Wnt bcat act,NSD2 HMT inh,PfHsp90 yeast 2,MITF TRPM1 inh,N-glyco inh
CCOc1ccc(S(=O)(=O)Nc2ccc(C(=O)NN)cc2)cc1,-1.4,53.0*,-11.8,-45.1,6.3,1.0
COc1cccc(NC(=O)c2ccnc(N3CCC(C(=O)NCc4cc(OC)ccc4OC)CC3)c2)c1,-2.5,.,-1.3,0.6,2.7,-1.6
COC(=O)[C@@H]1[C@@H](C#N)C2(c3ccccc3-c3ccccc32)N(c2ccc(Cl)cc2)N1C#N,-34.4,7.0,.,100.1*,37.8,17.0
CCC(C)c1ccc(NC(=O)c2cccnc2)cc1 (stereo not given),89.0*,.,-1.7,30.7,-92.1,-2.6
COc1ccc(NC(=O)n2ncc3c(C)cccc32)cc1OC,105.9*,3.4,1.0,-3.3,-103.1,-2.9
Cc1cn([C@@H](CCCCNC(=O)OC(C)(C)C)C(=O)NCCCCCCCCCCC(=O)N2CCN(C(=O)OC(C)(C)C)CC2)nn1,-63.0,.,.,11.8,65.2*,-4.6
Oc1ccc(N=Nc2n[nH]c(-c3ccccc3)n2)cc1,53.9,.,2.8,32.8,-47.2,-7.1
CC(C)(C)c1ccc(C#C[C@@H]2C=C[C@@H](O)[C@@H](COC(=O)Nc3ccccc3)O2)cc1,.,0.5,.,.,.,.
Cc1nc2ccc(NC(=O)c3ccco3)cc2s1,90.9*,?,0.1,-5.4,-81.8,1.1
Cc1cccc(C(=O)Nc2sc(-c3ccccc3)cc2C(=O)O)c1,92.6*,26.3,.,0.9,-90.5,5.6
CCOC(=O)CCCCC(=O)c1[nH]c(=O)[nH]c1C[n+]1ccc(C)cc1,1.4,-0.3,1.1,5.5,-0.2,2.6
O=C(N=C1SC2CS(=O)(=O)CC2N1Cc1ccccc1Cl)C1CCCO1 (stereo not given),14.9,-1.6,-5.0,-5.1,-12.0,1.1
Cc1[nH]n(-c2ccccc2)c(=O)c1C(C[N+](=O)[O-])c1ccc(Br)cc1 (stereo not given),-82.7,.,31.8,121.7*,82.8*,1.0
O=C(c1ccco1)n1nc(-c2ccccc2)nc1SCc1ccccc1,58.4,41.4*,.,-5.6,-63.0,0.9
COc1ccc(C(=O)Nc2ccc3c4c(cccc24)CC3)cc1,87.4*,15.1,-0.9,-24.4,-89.3,-1.2
COc1ccc(CNC(=O)C2CCN(c3cc(C(=O)Nc4cccc(OC)c4)ccn3)CC2)cc1,6.2,-1.4,-3.8,0.9,-6.2,-3.0
Cc1cc(-c2nnc(-c3cccc(Cl)c3)o2)no1,.,52.6*,-3.3,-5.9,-26.7,-0.8
CCc1ccc(/C=N/NC(=O)c2cc(-c3ccncc3)nc3ccccc23)s1,-24.0,-10.4,-0.9,-14.1,26.3,30.5*
CCNc1ccc(Br)cc(C(=O)/C=C/c2c(Cl)cccc2Cl)c1=O,.,.,.,28.5,83.3*,2.0
CNC(=O)C1=C(C)NC(=S)NC1c1cc2c(cc1OC)CCCC2 (stereo not given),0.8,-5.8,-0.6,0.7,-1.0,2.2
c1ccc2[nH]c3cc4ncnc4cc3nc2c1,10.8,6.2,18.6,-32.2,-6.3,26.1*
CCOC(=O)c1oc2c(c1C)/C(=N/O)CCC2,70.3,57.4*,1.6,-5.4,-53.6,-1.2
CC(C)C[C@H](NC(=O)C1CCCC1)C(=O)N1CCC[C@H]1C(=O)NCc1ccccc1,.,-0.5,.,.,.,.
Cc1ccc(C(CNS(=O)(=O)c2ccccc2)N2CCN(C)CC2)cc1 (stereo not given),6.9,0.6,4.0,.,-10.5,-1.6
O=C(NCc1nnc(SCC(=O)N2CCCc3ccccc32)o1)c1ccco1,-8.0,46.2*,-2.8,15.7,7.7,0.1
